Assay [1] can be described thus: qHTS assay for small molecule agonists of the p53 signaling pathway (AID 651631; calls by dose curve; note: nearly all actives have a fitted effect of over 15% in size; note: potency is the fitted concentration of half-maximal effect). In a few lines:
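Readout was fluorescence from the LiveBLAzer FRET substrate, applied for 2 h at room temperature after 16 h compound exposure at 37 °C. Cells were the p53RE-bla HCT-116 line, with beta-lactamase driven by p53 response elements.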
(Quantitative high-throughput screening tests each substance at several concentrations.)

Assay [2] is described as follows: qHTS assay for small molecules that induce genotoxicity in human embryonic kidney cells expressing luciferase-tagged ATAD5 (AID 651632). Note: nearly all actives have a fitted effect of over 15% in size. Note: potency is the fitted concentration of half-maximal effect. In a few lines:
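Genotoxicity read-out via ATAD5-luciferase: HEK293T cells, 16 hr compound incubation at 37C, Amplite detection.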

A short description of assay [3]: qHTS assay for small molecules that induce genotoxicity in human embryonic kidney cells expressing luciferase-tagged ATAD5 - cell viability (AID 651634; calls by dose curve; note: nearly all actives have a fitted effect of over 25% in size; note: potency is the fitted concentration of half-maximal effect). The method in brief:
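Live-cell protease activity (CellTiter-Fluor, fluorescence) indicates viability. HEK293T cells with luciferase-tagged ATAD5; 15.5 hr compound treatment at 37C.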

Assay [4] in a line: qHTS assay for small molecule disruptors of the mitochondrial membrane potential - cell viability (AID 720634; calls by dose curve; note: nearly all actives have a fitted effect of over 20% in size; note: potency is the fitted concentration of half-maximal effect). In a few lines:
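Human hepatoma HepG2 cells were treated for 1 hr with test chemicals, then given m-MPI dye and CellTiter-Glo. Cell viability reflects luminescence proportional to cellular ATP.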

Assay [5] can be described thus: qHTS assay for small molecule disruptors of the mitochondrial membrane potential (AID 720635). Note: potency is the fitted concentration of half-maximal effect. In a few lines:
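HepG2 cells (2,000/well) attached overnight at 37C, then took compound for 1 hr at 37C, 5% CO2. Mito-MPS dye was added for 30 min; fluorescence was read at 490/535 nm (monomers) and 540/590 nm (aggregates).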

A short description of assay [6]: qHTS assay to test for compound auto fluorescence at 590 nm (red) in HepG2 cells (AID 720674). The method in brief:
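Rose Bengal sodium served as the red fluorophore standard. HepG2 monolayers (overnight attachment, MEM with 10% FBS) were exposed to test compounds for 1 hr at 37 C and read at Ex 540/Em 590 nm.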

Assay [7] can be described thus: qHTS assay to test for compound auto fluorescence at 535 nm (green) in HepG2 cells (AID 720675).
Assay [8] in a line: qHTS assay to test for compound auto fluorescence at 590 nm (red) in HEK293 cells (AID 720679). The method in brief:
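We plated HEK293 cells in 10% dialyzed FBS medium, let them adhere for 4-5 hr, then added 23 nL compound. Overnight at 37C and 5% CO2 preceded fluorescence measurement at 540/590nm.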

Assay [9] in a line: qHTS assay to test for compound auto fluorescence at 460 nm (blue) in HEK293 cells (AID 720678). In a few lines:
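Triamterene serves as the blue fluorophore standard. Compound signal at 405/460 nm is read in HEK293 wells (2,000 cells, 10% dialyzed FBS) after overnight treatment at 37C.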

A short description of assay [10]: qHTS assay for small molecule agonists of the p53 signaling pathway - cell viability (AID 651633; calls by dose curve; note: series mostly up to about 83 µM; nearly all actives have a fitted effect of over 30% in size). The method in brief: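 p53RE-bla cells, seeded at 4,000 per well and rested 5 h at 37 C/5% CO2, received compounds in DMSO for 16 h at 37 C. CellTiter-Glo was then added, and luminescence was read after 30 min at room temperature to gauge cytotoxicity.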

Several values for one entry are separate records, joined by “and”; a condition that tells them apart may be missing. Identical values can stand only once. Inconclusive results are not listed. Activity calls are given as the source filed them. Unless noted, calls come from the whole dose curve; as a rule, active = well fitted curve in the direction sought with a large enough effect in the repeat runs; inconclusive = weak or mixed curves; inactive = no such curve, though single readings can be large; an effect the other way counts as inactive or inconclusive.

As for `CCCCC1(COC(=O)CCC(=O)O)C(=O)N(c2ccccc2)N(c2ccccc2)C1=O`, the Potency result in assay [1], in [2], in assay [3], in assay [4], in assay [5] and in assay [6] was “inactive” each time. Also, the Potency result in assay [7] and in [8] was “inactive” throughout.

Regarding `OC[C@H]1O[C@H](O[C@]2(CCl)O[C@H](CCl)[C@@H](O)[C@@H]2O)[C@H](O)[C@@H](O)[C@H]1Cl`, the Potency entry in assay [1], in assay [2], in assay [3], in assay [4], in assay [5] and in assay [6] was “inactive” throughout. Besides, the Potency entry in assay [7], in assay [9] and in assay [8] was “inactive” in each case.

With `O=C1O[C@H]([C@@H](O)CO)C(O)=C1O`, the Potency entry in assay [1], in assay [2], in assay [3], in assay [4], in [5] and in assay [6] was “inactive” throughout. Moreover, the Potency entry in [9] and in assay [8] was “inactive” each time.

With `CC1(C)O[C@@H]2C[C@H]3[C@@H]4CCC5=CC(=O)C=C[C@]5(C)[C@@]4(F)[C@@H](O)C[C@]3(C)[C@]2(C(=O)CO)O1`, the Potency entry in [1], in assay [2], in [10], in [3], in assay [4] and in [5] was “inactive” throughout. Further, the Potency entry in assay [6], in assay [9] and in assay [8] was “inactive” each time.

Regarding `CC12CCC(CC1)C(C)(C)O2`, the Potency result in assay [1], in assay [2], in assay [10], in assay [3], in assay [4] and in assay [5] was “inactive” throughout. Moreover, the Potency entry in assay [6], in assay [7], in [9] and in assay [8] was “inactive” in each case.

In the case of `O=C(O)CC(O)C(=O)O` (stereo not given), the Potency result in assay [1], in assay [2], in assay [10], in assay [3], in assay [4] and in assay [5] was “inactive” each time. In addition, the Potency result in assay [6], in assay [7] and in assay [8] was “inactive” each time.

As for `CC(=O)C(=O)O`, the Potency result in assay [1], in [2], in assay [10], in [3], in [4] and in assay [5] was “inactive” each time. The Potency result in [6], in [9] and in assay [8] was “inactive” in each case.

As to `O=c1[nH]cc(F)c(=O)[nH]1`, the Potency in assay [1] was 4.22 µM (active) and 3.57 µM (active) and 1.57 µM (active); in [2] it was 7.5 µM (active) and 10.1 µM (active). Also, the Potency entry in assay [3], in assay [4], in assay [5], in assay [6], in assay [7] and in [9] was “inactive” in each case. Moreover, in assay [8], the Potency entry was “inactive”.

On to `CCOc1ccc(NC(C)=O)cc1`, for which the Potency result in assay [1], in assay [2], in assay [10], in [3], in [4] and in assay [5] was “inactive” each time. Further, the Potency result in assay [6], in [7], in [9] and in assay [8] was “inactive” throughout.

On to `Nc1c(N=Nc2ccc(-c3ccc(N=Nc4cc(S(=O)(=O)O)c5ccccc5c4N)cc3)cc2)cc(S(=O)(=O)O)c2ccccc12`, for which the Potency result in assay [2], in assay [10], in [4], in assay [6], in assay [7] and in assay [8] was “inactive” each time. Moreover, the Potency is 13.3 µM (active) and 27.3 µM (active) in assay [3]; 17.2 µM (active) in assay [5].

Take `O=S1(=O)OC(c2ccc(O)cc2)(c2ccc(O)cc2)c2ccccc21`: the Potency entry in assay [2], in [10], in [6], in [7], in assay [9] and in assay [8] was “inactive” in each case. Further, the Potency in [3] was 48.6 µM (active) and 8.63 µM (active).

For `C=CCc1ccc(O)c(OC)c1`, the Potency result in assay [1], in [2], in [3], in assay [4], in assay [6] and in assay [7] was “inactive” each time. The Potency entry in [9] and in assay [8] was “inactive” in each case.

On to `Nc1ccc(S(N)(=O)=O)cc1`, for which the Potency entry in assay [1], in assay [10], in assay [3], in assay [4], in assay [5] and in assay [6] was “inactive” each time. Also, the Potency entry in assay [9] and in assay [8] was “inactive” throughout.

Turning to `CN(C)CCOC(c1ccccc1)c1ccccc1`, the Potency result in assay [2], in [3], in assay [4], in assay [5], in assay [6] and in assay [7] was “inactive” in each case. Moreover, the Potency entry in assay [9] and in assay [8] was “inactive” throughout.

In the case of `Nc1ccc(O)c([N+](=O)[O-])c1`, the Potency result in assay [2], in assay [10], in assay [4], in [6] and in assay [8] was “inactive” each time. Besides, the Potency in assay [3] is 53.9 µM (active); in [5], 3.03 µM (active).

In the case of `Cc1cc(C)nc(NS(=O)(=O)c2ccc(N)cc2)n1`, the Potency entry in assay [1], in [10], in [3], in [4], in assay [5] and in assay [6] was “inactive” in each case. The Potency result in assay [9] and in [8] was “inactive” each time.

Take `CC1(C)S[C@@H]2[C@H](NC(=O)[C@H](N)c3ccccc3)C(=O)N2[C@H]1C(=O)O`: the Potency result in [1], in assay [2], in [3], in assay [6] and in assay [8] was “inactive” throughout.

As for `CC(C)C(=O)Nc1ccc([N+](=O)[O-])c(C(F)(F)F)c1`, the Potency result in assay [2], in assay [10], in assay [3], in assay [6], in assay [7] and in assay [9] was “inactive” each time. Moreover, the Potency entry in assay [8] is “inactive”. In addition, the Potency in assay [4] is 12.5 µM (active) and 27.3 µM (active); in [5] it was 13.3 µM (active) and 6.29 µM (active) and 9.69 µM (active).

In the case of `C[C@](N)(Cc1ccc(O)c(O)c1)C(=O)O`, the Potency entry in assay [1], in assay [2], in [3], in assay [4], in assay [6] and in assay [8] was “inactive” in each case.

Values taken from PubChem BioAssay (Tox21).
